Consider 28 compounds from the supplement of paper PMC9801561.

± gives the standard deviation of the averaged measurements.

Assay [1] relates to Escherichia coli Nissle 1917. In words: area under OmniLog respiration curve over 48 h (OmniLog units x h); higher = more growth / nutrient utilisation; extreme values may be limits of the assay. Particulars: incubation: 48 h, 37 °C.
The subject of assay [2] is Escherichia coli Nissle 1917. In words: DuctApe activity index of respiration/growth curve (0 no growth to 9 maximum) (index 0-9); higher = more growth / nutrient utilisation, active = 3 or more; extreme values may be limits of the assay. Particulars: incubation: 48 h, 37 °C.
Where [3] appears, read: nutrient role: C-Source, amino acid.
Where [4] appears, read: nutrient role: sole nitrogen source (pyruvate carbon).
Where [5] appears, read: nutrient role: C-Source, carbohydrate.
Where [6] appears, read: nutrient role: C-Source, carboxylic acid.
Where [7] appears, read: nutrient role: sole phosphorus source (pyruvate carbon).
Where [8] appears, read: nutrient role: sole sulfur source (pyruvate carbon).
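Throughout, for DuctApe activity index of respiration/growth curve (0 no growth to 9 maximum): biolog PM4 phosphorus and sulfur plates, tetrazolium violet dye reduction read in the OmniLog every 15 min, kinetic curves scored by DuctApe, each plate run in triplicate.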

Consider `CC(=O)N[C@@H](CCC(=O)O)C(=O)O` [N-Acetyl-L-Glutamic acid], for which the “area under OmniLog respiration curve” value in assay [1] (setting [3]) and in assay [1] (setting [4]) was 4.72 each time. Also, the DuctApe activity index in assay [2] (setting [3]) and in assay [2] (setting [4]) was 0 (inactive) in each case.

For the compound `CC(=O)N[C@@H]1[C@@H](O)[C@H](O)[C@@H](CO)O[C@@H]1O` [N-Acetyl-D-Glucosamine], the “area under OmniLog respiration curve” value in assay [1] (setting [5]) was 7820 ± 520; in assay [1] (setting [4]), 1070 ± 1100. For the same compound, the DuctApe activity index in assay [2] (setting [5]) was 8 (active); in assay [2] (setting [4]), 2.33 (inactive).

For the compound `NCCCC(=O)O` [g-Amino-N-Butyric acid], the figures for the “area under OmniLog respiration curve” value in assay [1] (setting [6]) and in assay [1] (setting [4]) were 4.72 and 2000 ± 1100, respectively. Moreover, the DuctApe activity index in assay [2] (setting [6]) is 0 (inactive); in assay [2] (setting [4]) it was 4 (active).

For the compound `N[C@@H](CCC(=O)O)C(=O)O` [L-Glutamic acid], the “area under OmniLog respiration curve” value came to 7390 ± 830 in assay [1] (setting [3]) and 7860 ± 1300 in assay [1] (setting [4]). Moreover, the DuctApe activity index is 7.67 (active) in assay [2] (setting [3]) and 8 (active) in assay [2] (setting [4]).

As to `N=C(N)NCCC[C@H](N)C(=O)O` [L-Arginine], the results for the “area under OmniLog respiration curve” value in assay [1] (setting [3]) and in assay [1] (setting [4]) were 4.72 and 7500 ± 1400, respectively. The figures for the DuctApe activity index in assay [2] (setting [3]) and in assay [2] (setting [4]) were 0 (inactive) and 8 (active), respectively.

Turning to `C[C@H](N)C(=O)O` [L-Alanine], the “area under OmniLog respiration curve” value in assay [1] (setting [3]) was determined as 8160 ± 580; in assay [1] (setting [4]), 7330 ± 1200. Also, the DuctApe activity index in assay [2] (setting [3]) and in assay [2] (setting [4]) was 8 (active) each time.

Consider `O=P(O)(O)OC[C@H](O)CO` (racemic) [DL-a-Glycerol Phosphate], for which the “area under OmniLog respiration curve” value in assay [1] (setting [5]) amounted to 7910 ± 780; in assay [1] (setting [7]), 9010 ± 860. Moreover, the figures for the DuctApe activity index in assay [2] (setting [5]) and in assay [2] (setting [7]) were 7.67 (active) and 8.67 (active), respectively.

With `CSCC[C@H](N)C(=O)O` [L-Methionine], the entries for the “area under OmniLog respiration curve” value in assay [1] (setting [3]), in assay [1] (setting [4]) and in assay [1] (setting [8]) were 33.3 ± 28, 4200 ± 940 and 6300 ± 150, respectively. The results for the DuctApe activity index in assay [2] (setting [3]), in assay [2] (setting [4]) and in assay [2] (setting [8]) were 0 (inactive), 6 (active) and 7 (active), respectively.

`C[C@H](N)C(=O)NCC(=O)O`: the “area under OmniLog respiration curve” value in assay [1] (setting [3]) was 7280 ± 620; in assay [1] (setting [4]) it was 8020 ± 1200. For the same compound, the DuctApe activity index in assay [2] (setting [3]) is 7.67 (active); in assay [2] (setting [4]) it was 8 (active).

Turning to `CC(N)=O` [Acetamide], the “area under OmniLog respiration curve” value in assay [1] (nutrient role: C-Source, amide) turned out to be 9.31 ± 7.2; in assay [1] (setting [4]) it was 26.4 ± 38. The DuctApe activity index in assay [2] (nutrient role: C-Source, amide) was 0 (inactive); in assay [2] (setting [4]), 0 (inactive).

Regarding `CSCC[C@H](NC(=O)CN)C(=O)O`, the results for the “area under OmniLog respiration curve” value in assay [1] (setting [4]) and in assay [1] (setting [8]) were 5710 ± 1300 and 5820 ± 90, respectively. The DuctApe activity index in assay [2] (setting [4]) and in assay [2] (setting [8]) was 7 (active) throughout.

Take `NCCC[C@H](N)C(=O)O` [L-Ornithine]: the “area under OmniLog respiration curve” value in assay [1] (setting [3]) was 34.5 ± 27; in assay [1] (setting [4]) it was 2670 ± 1300. Further, the DuctApe activity index in assay [2] (setting [3]) is 0 (inactive); in assay [2] (setting [4]), 4 (active).

On to `O=P(O)(O)O[C@H]1O[C@H](CO)[C@@H](O)[C@H](O)[C@H]1O` [D-Glucose-1-Phosphate], for which the “area under OmniLog respiration curve” value in assay [1] (setting [5]) came out at 8850 ± 750; in assay [1] (setting [7]), 8060 ± 560. Moreover, the DuctApe activity index was 8.67 (active) in assay [2] (setting [5]) and 8.33 (active) in assay [2] (setting [7]).

`N[C@H](CO)C(=O)O` [D-Serine]: the “area under OmniLog respiration curve” value is 9490 ± 1100 in assay [1] (setting [3]) and 7130 ± 1200 in assay [1] (setting [4]). Moreover, the DuctApe activity index in assay [2] (setting [3]) is 8.67 (active); in assay [2] (setting [4]) it was 7.67 (active).

For `O=C1CC[C@@H](C(=O)O)N1` [L-Pyroglutamic acid], the “area under OmniLog respiration curve” value in assay [1] (setting [3]) was determined as 6.07 ± 1.2; in assay [1] (setting [4]) it was 4.72. In addition, the DuctApe activity index in assay [2] (setting [3]) and in assay [2] (setting [4]) was 0 (inactive) throughout.

As to `N[C@H]1C(O)O[C@H](CO)[C@@H](O)[C@@H]1O` (stereo partly drawn) [D-Glucosamine], the “area under OmniLog respiration curve” value was found to be 8060 ± 400 in assay [1] (setting [5]) and 2180 ± 1100 in assay [1] (setting [4]). Also, the figures for the DuctApe activity index in assay [2] (setting [5]) and in assay [2] (setting [4]) were 8 (active) and 3.33 (active), respectively.

`NCC(=O)N[C@@H](CCC(=O)O)C(=O)O`: the “area under OmniLog respiration curve” value in assay [1] (setting [3]) was 7660 ± 620; in assay [1] (setting [4]) it was 7640 ± 1700. For the same compound, the DuctApe activity index in assay [2] (setting [3]) was 7.67 (active); in assay [2] (setting [4]), 8 (active).

With `CC[C@H](C)[C@H](N)C(=O)O` [L-Isoleucine], the figures for the “area under OmniLog respiration curve” value in assay [1] (setting [3]) and in assay [1] (setting [4]) were 11.5 ± 6.6 and 64.6 ± 81, respectively. The DuctApe activity index in assay [2] (setting [3]) is 0 (inactive); in assay [2] (setting [4]), 1 (inactive).

`NC(=O)CC[C@H](N)C(=O)O` [L-Glutamine]: the “area under OmniLog respiration curve” value was 8360 ± 610 in assay [1] (setting [3]) and 8560 ± 1200 in assay [1] (setting [4]). The DuctApe activity index in assay [2] (setting [3]) and in assay [2] (setting [4]) was 8.33 (active) each time.

For `NCC(=O)O` [Glycine], the “area under OmniLog respiration curve” value in assay [1] (setting [3]) was 4.72; in assay [1] (setting [4]), 4420 ± 1100. For the same compound, the DuctApe activity index was 0 (inactive) in assay [2] (setting [3]) and 6 (active) in assay [2] (setting [4]).

As for `NC(=O)[C@H]1O[C@@H](O)[C@H](O)[C@@H](O)[C@@H]1O` [Glucuronamide], the “area under OmniLog respiration curve” value in assay [1] (nutrient role: C-Source, amide) turned out to be 33.5 ± 50; in assay [1] (setting [4]), 2520 ± 1200. Further, the DuctApe activity index in assay [2] (nutrient role: C-Source, amide) was 0.333 (inactive); in assay [2] (setting [4]) it was 4.33 (active).

In the case of `CC(=O)N[C@@H]1C(O)O[C@H](CO)[C@@H](O)[C@@H]1O` (stereo partly drawn) [N-Acetyl-D-Mannosamine], the “area under OmniLog respiration curve” value was determined as 7300 ± 450 in assay [1] (setting [5]) and 1040 ± 740 in assay [1] (setting [4]). Besides, the results for the DuctApe activity index in assay [2] (setting [5]) and in assay [2] (setting [4]) were 7.67 (active) and 2.33 (inactive), respectively.

For `O=C[C@H](O)[C@@H](O)[C@H](O)[C@H](O)COP(=O)(O)O` [D-Glucose-6-Phosphate], the “area under OmniLog respiration curve” value in assay [1] (setting [5]) turned out to be 10100 ± 940; in assay [1] (setting [7]), 8680 ± 490. For the same compound, the DuctApe activity index in assay [2] (setting [5]) is 9 (active); in assay [2] (setting [7]) it was 8.67 (active).

Regarding `C[C@@H](O)[C@H](N)C(=O)O` [L-Threonine], the “area under OmniLog respiration curve” value in assay [1] (setting [3]) was 7940 ± 380; in assay [1] (setting [4]), 3190 ± 1200. Further, the figures for the DuctApe activity index in assay [2] (setting [3]) and in assay [2] (setting [4]) were 8 (active) and 5 (active), respectively.

Turning to `N[C@H](CC(=O)O)C(=O)O` [D-Aspartic acid], the “area under OmniLog respiration curve” value is 48 ± 53 in assay [1] (setting [3]) and 4.72 in assay [1] (setting [4]). The DuctApe activity index in assay [2] (setting [3]) was 0.667 (inactive); in assay [2] (setting [4]), 0 (inactive).

Consider `Cc1cn([C@H]2C[C@H](O)[C@@H](CO)O2)c(=O)[nH]c1=O` [Thymidine], for which the figures for the “area under OmniLog respiration curve” value in assay [1] (setting [5]) and in assay [1] (setting [4]) were 9560 ± 710 and 4.72, respectively. The DuctApe activity index in assay [2] (setting [5]) is 8.67 (active); in assay [2] (setting [4]), 0 (inactive).

`NCCCCN` [Putrescine]: the “area under OmniLog respiration curve” value in assay [1] (nutrient role: C-Source, amine) was 13.7 ± 8.1; in assay [1] (setting [4]) it was 31.6 ± 46. Moreover, the DuctApe activity index was 0 (inactive) in assay [2] (nutrient role: C-Source, amine) and 0 (inactive) in assay [2] (setting [4]).

Regarding `O=c1[nH]cnc2c1ncn2[C@@H]1O[C@H](CO)[C@@H](O)[C@H]1O` [Inosine], the “area under OmniLog respiration curve” value worked out at 9540 ± 290 in assay [1] (setting [5]) and 24.8 ± 35 in assay [1] (setting [4]). In addition, the DuctApe activity index in assay [2] (setting [5]) was 9 (active); in assay [2] (setting [4]) it was 0 (inactive).
